From PubChem
Only some compounds are listed: those with a hit (about 2.2% of all), similar ones and a draw of the others.
Cardio protect: modulators protecting cardiomyocytes from myocardial damage; 360,000 compounds, 0.63% hits; protection from H2O2 cell death, % at 20 µM; H9c2 cardiomyocytes, H2O2 injury protection, ATPLite, 2 h;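 active = compounds giving at least 50% protection of heart cells from peroxide-induced death in the single-dose screen, raw or plate-pattern-corrected value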
beta cell repl: MIN6 beta-cell proliferation induction; 330,000 compounds, 0.29% hits; AID 2380; proliferation, % at 10 µM; MIN6 cells proliferation, ATPlite luminescence, 48 h; cells starved in 0.2% serum; 100% = growth in 10% serum;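 active = compounds whose signal lies at least 3.5 SD above the mean of all wells on their plate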
ABCB6 inh 2: human ABCB6 transporter inhibition; fluorescence ratio to DMSO, % at 10 µM; K562-ABCB6 porphyrin accumulation, flow cytometry, 1 h; stronger effect = lower value; 360,000 compounds, 0.19% hits;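 active = fluorescence ratio to DMSO below 75%, the collection mean minus 3 SD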;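 also: signal is porphyrin accumulated inside mitochondria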
Target sequence (Q9NP58 whole entry, looked up): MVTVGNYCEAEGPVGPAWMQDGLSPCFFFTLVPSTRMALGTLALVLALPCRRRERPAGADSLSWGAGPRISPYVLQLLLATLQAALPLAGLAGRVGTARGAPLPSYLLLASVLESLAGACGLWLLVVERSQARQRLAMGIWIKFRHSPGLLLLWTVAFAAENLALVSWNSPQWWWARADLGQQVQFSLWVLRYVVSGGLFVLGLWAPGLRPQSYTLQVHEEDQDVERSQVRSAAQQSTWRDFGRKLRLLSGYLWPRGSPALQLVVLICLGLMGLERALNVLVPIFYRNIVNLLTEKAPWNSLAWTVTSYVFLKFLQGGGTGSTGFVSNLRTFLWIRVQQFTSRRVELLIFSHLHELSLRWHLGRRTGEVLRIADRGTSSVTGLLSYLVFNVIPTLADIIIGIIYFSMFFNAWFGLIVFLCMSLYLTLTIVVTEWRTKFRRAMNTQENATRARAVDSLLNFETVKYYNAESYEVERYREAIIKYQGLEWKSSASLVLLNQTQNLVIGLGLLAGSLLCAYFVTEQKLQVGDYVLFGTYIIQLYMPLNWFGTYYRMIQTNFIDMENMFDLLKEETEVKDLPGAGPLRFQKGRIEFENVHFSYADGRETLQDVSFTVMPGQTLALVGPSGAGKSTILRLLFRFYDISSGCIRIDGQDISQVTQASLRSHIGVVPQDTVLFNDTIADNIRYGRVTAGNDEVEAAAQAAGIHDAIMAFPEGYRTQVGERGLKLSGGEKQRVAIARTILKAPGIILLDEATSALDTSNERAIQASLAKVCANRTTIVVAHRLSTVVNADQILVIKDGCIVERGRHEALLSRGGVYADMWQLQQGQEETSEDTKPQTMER
Myeloid diff 2: myeloid differentiation induction; ER-HoxA9 myeloid progenitors, lysozyme-GFP differentiation, flow cytometry; calls only at 10 µM; 360,000 compounds, 1% hits; AID 624256;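 active = normalized GFP-positive differentiation at or above the plate's own cutoff, the solvent-only control mean plus 3 SD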;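 also: cells exposed to compound for four days before flow analysis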
hiPSC survival: enhancers of human iPSC single-cell survival; 360,000 compounds, 0.044% hits; AID 602274; survival enhancement, % at 20 µM; hiPSC single-cell survival, ATPlite luminescence; 100% = ROCK inhibitor wells, 0% = DMSO; in the data active = survival enhancement above about 18%;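 also: cells exposed to compounds for 16 hours before the ATP read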
Myeloid diff CP1: promotes myeloid progenitor differentiation | shares compounds with Myeloid diff 2 | 2,300 compounds, 2% hits | ER-HoxA9 myeloid progenitors, GFP/Mac1 double-positive flow | calls only;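 active = share of green or green-and-red cells above 9 and 9% in run 1 or 4 and 3% in run 2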
GFP autofluor: compound fluorescence in myeloid differentiation counter-screen; shares compounds with Myeloid diff 2; ER-HoxA9 myeloid progenitors, no estrogen, GFP autofluorescence flow cytometry; vehicle wells 0%, positive control 100%; fluorescence response, % (concentration not given with the values); 2,300 compounds, 7.4% hits; AID 651707;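 active = over 5% cells positive for green fluorescent reporter, or over 2% positive for both it and APC stain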
Numbers stand for hits; 0 = inactive; ? = inconclusive; - = not tested or not shown; + = active, no number.

SMILES	Cardio protect	beta cell repl	ABCB6 inh 2	Myeloid diff 2	hiPSC survival	Myeloid diff CP1	GFP autofluor
COC(=O)[C@H](CCSC)NC(=O)[C@@H](Cc1cnc[nH]1)NC(=O)OCc1ccccc1	0	0	0	0	0	-	-
O[C@@H]1CN(CC2CCCCC2)[C@@H](c2ccc(Cl)cc2)C[C@H]1n1cc(-c2ccc(F)cc2)nn1	0	-	0	0	0	-	-
COc1ccc(C#Cc2c(-c3ccsc3)oc3ccc(N4CCOCC4)cc23)cc1	0	0	0	0	0	-	-
COc1ccc(NC(=O)N(C)C[C@H]2Oc3ccc(NS(=O)(=O)c4cn(C)cn4)cc3C(=O)N([C@H](C)CO)C[C@@H]2C)cc1	0	-	0	0	0	-	-
COc1ccc2c(c1)OC[C@H]1[C@H]2N2C(=O)c3cc(OC)ccc3NC(=O)[C@@]2(C)[C@H]1c1ccccc1	0	0	0	0	0	0	0
Cc1ccc(C(=O)NC(=S)c2c(C)cc3ccccn23)cc1	0	-	0	+	0	0	11
COc1ccc(N2CCN(C(CNC(=O)C(=O)NCCCO)c3ccco3)CC2)cc1 (configuration not stated)	0	0	0	?	0	-	-
Cc1cc(NC(=O)CSc2nc(C3CCCCC3)nc3ccccc23)no1	0	0	0	0	0	-	-
C=CCn1c(=S)[nH]c2ccc(Br)cc2c1=O	0	0	0	0	0	-	-
COc1cc(/C=C(/C#N)c2ccccc2)ccc1Oc1ccc([N+](=O)[O-])cn1	0	0	0	0	0	-	-
CCCCCC(=O)N1C[C@@H](O)[C@H](n2cc(-c3ccc(F)cc3)nn2)C[C@@H]1c1ccc(OC)cc1	0	-	0	0	0	0	0
Cc1nn(-c2ccccc2)c(C)c1C1C(C#N)=C(N)Oc2n[nH]c(C)c21 (configuration not stated)	0	0	0	0	0	-	-
CCCCN(C(=O)c1ccc([N+](=O)[O-])o1)c1c(N)n(CCCC)c(=O)[nH]c1=O	0	0	0	+	0	0	0
Cc1ccc(NC(=O)COC(=O)CC2CCCC2)cc1F	0	0	0	0	0	-	-
O=C(c1ccc(S(=O)(=O)Cc2ccccc2F)c([N+](=O)[O-])c1)N1CCCCCC1	0	0	0	0	0	-	-
Cc1cc(C(=O)CN2C(=O)C(=O)N(Cc3ccco3)C2=O)c(C)n1CCc1ccc(F)cc1	0	0	0	0	0	0	0
CCOP(=O)(OCC)/C(C#N)=C/c1ccc([N+](=O)[O-])cc1	0	0	0	0	0	0	0
Cc1ccc(NS(=O)(=O)c2ccc(Cl)c(C(=O)Nc3ccccc3-c3nc4ccccc4[nH]3)c2)cc1C	0	0	0	0	0	0	0
COc1cc(O)oc1C=Nc1ccccc1	0	0	0	+	0	0	0
O=Cc1c(-c2ccccc2)cc2oc3ccccc3cc1-2	0	0	0	0	0	0	66
CC(Sc1nc2ccccc2c(=O)n1C)C(=O)Nc1ccc2c(c1)OCCO2 (configuration not stated)	0	0	0	0	0	0	0
CCN(CC)c1ccc(/C=N/NC(=O)c2cc(C)nc3ccccc23)cc1	0	0	0	0	0	-	-
CCc1ccc(OCC(=O)N/N=C(\C)c2ccc(OC(F)F)cc2)cc1	0	0	0	0	0	-	-
CCn1cc(C(=O)N2CCc3ccccc32)c(=O)c2cc(S(=O)(=O)N3CCOCC3)ccc21	0	0	0	0	0	-	-
O=C(Cc1ccc(F)cc1)Nc1cccc(S(=O)(=O)N2CCCC2)c1	0	0	0	0	0	-	-
SMILES	Cardio protect	beta cell repl	ABCB6 inh 2	Myeloid diff 2	hiPSC survival	Myeloid diff CP1	GFP autofluor
O=C(NC1CCCC1)c1ccc(COCC(F)(F)F)o1	0	0	0	0	0	-	-
CCNC(=O)N(C)[C@H]1C[C@H]2c3[nH]c4ccccc4c3CCN2C[C@H]1[C@H](C)O	0	-	0	0	0	-	-
COc1ccc(-c2ccc3nnc(SCC(N)=O)n3n2)cc1	0	0	0	0	0	-	-
O=C(O)CCS(=O)(=O)Cc1ccccc1Cl	0	0	0	0	0	-	-
C[C@H]1CN([C@@H](C)CO)C(=O)CCCn2nncc2CO[C@H]1CN(C)C(=O)CCC(F)(F)F	0	-	0	0	0	0	0
Cc1c(C(=O)C(C)C)n(C)c2ccccc12	0	0	0	0	0	0	0
Cc1cccc(C(=O)NC2CCN(C(=O)N3CCOCC3)CC2)c1	0	0	0	+	0	0	0
CN(C(=O)c1cccc(NC(=O)Cc2ccc(NC(=O)C3CCN(C(=O)C4CCCC4)CC3)cc2)c1)C1CCCCC1	0	-	0	0	0	-	-
C[C@H](O)[C@@H]1CN2CCc3c([nH]c4ccccc34)[C@@H]2C[C@@H]1N(C)C(=O)Nc1cccc2ccccc12	0	-	0	0	0	0	0
N#CCSc1nc2cc(C(=O)N3CCCC3)ccc2c(=O)n1Cc1ccccc1	0	0	0	0	0	-	-
CCN1CCc2c(sc(NC(=S)NC(=O)c3ccco3)c2C(N)=O)C1	0	0	0	0	0	0	0
CCc1nc2ccccc2c(C(=O)NCc2ccccc2)c1C	0	0	0	0	0	0	0
Cc1ccc(/C=N/NC(=O)CNC(=O)COc2ccc(Cl)cc2)o1	0	0	0	+	0	0	0
COC(=O)[C@H](Cc1ccccc1)NC(=O)O[C@H]1C(=O)c2ccc(OC)cc2O[C@@H]1c1ccc2c(c1)OCO2	-	0	-	-	-	-	-
CC(=O)c1ccc(NS(=O)(=O)c2cc3c(cc2C)N(C(C)=O)CCO3)cc1	0	0	0	0	0	-	-
CC1Cc2ccccc2N1C(=O)Cn1nnc(-c2ccccc2NC(=O)C2CCC2)n1 (configuration not stated)	0	0	0	0	0	0	0
COc1ccc(-c2csc3ncnc(N4CCN(S(=O)(=O)c5ccc(C)c(C)c5)CC4)c23)cc1	0	0	0	0	0	-	-
Cc1nn(CC(=O)NCc2ccccc2Cl)c(C)c1[N+](=O)[O-]	0	0	0	+	0	0	0
COc1cccc(N2CCN(C(=O)CCc3nnc4ccc(N5CCCC5)nn34)CC2)c1	0	0	0	0	0	-	-
CC(C)(C)c1ccc(-c2noc(CCC(=O)Nc3cccnc3)n2)cc1	0	0	0	0	0	-	-
Cc1ccc(S(=O)(=O)CCC(=O)Nc2nc(-c3ccccn3)cs2)cc1	0	0	0	+	0	0	0
Cc1ccc(SCCNC(=O)/C=C/c2ccc(Cl)cc2)cc1	0	0	0	0	0	-	-
c1ccc(-n2ncc3c(NCc4ccco4)ncnc32)cc1	0	0	0	0	0	-	-
Cc1cccc(-c2noc(CN(C(=O)c3c(-c4ccccc4Cl)noc3C)C(C)C)n2)c1	0	0	0	0	0	-	-
O=C(NC1CCCCC1)C(c1ccc2ncccc2c1)N(Cc1ccc2c(c1)OCO2)C(=O)c1ccc2c(c1)OCCO2 (configuration not stated)	0	0	0	0	0	-	-
